The panel holds about 83,000 compounds, 20% with a hit somewhere; the sample as a whole holds those more often.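 Interpretation: 100, growth as untreated; towards 0, rising growth inhibition; 0, no net growth; 0 to -100, cell death. Compounds scoring below 10 were considered active.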 Unmarked numbers belong to inactive results. Activity calls are given as the source filed them.
Test system: SK-MEL-5 melanoma
Test: NCI-60 one-dose screen, 48 h (100 = growth as untreated, 0 = no growth, -100 = all killed)
Settings: 10 µM unless noted

Row | SMILES | growth
1 | C[C@]12CC[C@@H]3c4ccc(Oc5nc(N6CC6)nc(N6CC6)n5)cc4CC[C@H]3[C@@H]1CCC2=O | 5.82% (active)
2 | CC(=O)Nc1ccc(NC(=O)c2ccc([As](O)O)cc2)cc1 | 98.1%
3 | CCC(C)(C)[C@H](NC(=O)[C@H]1CCCCN1C)C(=O)N(C)[C@H](C[C@@H](OC(C)=O)c1nc(C(=O)N[C@@H](Cc2ccccc2)C[C@H](C)C(=O)O)cs1)C(C)C | -18.1% (active)

Test system: UACC-62 melanoma
Test: as above
Settings: 10 µM unless noted

Row | SMILES | growth
4 | CC1=C(CNO)C2=C(C)C3(CC3)[C@@](C)(O)C(=O)C2=C1 | 28.7%
5 | COc1ccc(O)c(CNC(=O)CN2CCCC2=O)c1 | 96.6%
6 | CN1CCCCC1C(C)(O)c1ccccc1 (stereo not given) | 104%
7 | COC(=O)CC[C@H](Cc1ccccc1)NC(=O)c1csc([C@@H](C[C@H](C(C)C)N(C)C(=O)[C@@H](NC(=O)[C@H]2CCCCN2C)C(C)C)OC(C)=O)n1 | 34.4%
8 | COc1ccc(N(CC(=O)NCCC[Te]c2ccccc2)C(=O)CNC(=O)OC(C)(C)C)cc1 | 89.2%
9 | COC(=O)[C@@H](C)C[C@H](Cc1ccccc1)NC(=O)c1csc([C@@H](C[C@H](C(C)C)N(C)C(=O)[C@@H](NC(=O)[C@H]2CCCCN2C)C(C)C)OC(C)=O)n1 | 41.7%
10 | COC1OC(CO)C(O)C(O)[CH]1[Hg][O]C(C)=O (stereo not given) | 85.9%
11 | CC12CC=CCC1CCC1C2CCC2(C)C(c3ccc(=O)oc3)CCC12O (stereo not given) | -72.9% (active)
12 | O=C1C2CC=CCC2C(=O)N1SC(Cl)(Cl)Cl (stereo not given) | 93.6%
13 | CCOC(=O)[C@@H](C)C[C@H](Cc1ccccc1)NC(=O)c1nc([C@@H](C[C@H](C(C)C)N(C)C(=O)[C@@H](NC(=O)[C@H]2CCCCN2C)C(C)C)OC(C)=O)sc1CCOCc1ccccc1 | 4.15% (active)
14 | COP(=S)(N1CC1)N1CC1 | 109%
15 | COC(=O)[C@@H](C)C[C@H](Cc1ccccc1)NC(=O)c1nc([C@@H](C[C@H](C(C)C)N(C)C(=O)[C@@H](NC(=O)[C@H]2CCCCN2C)C(C)C)OC(C)=O)sc1C(C)C | 29.4%
16 | COC(=O)[C@@]1(O)C[C@H]2O[C@]1(C)n1c3ccccc3c3c4c(c5c6ccccc6n2c5c31)C(=O)NC4 | -47.4% (active)
17 | N/C(=N\N=C\c1ccc(-c2ccccc2)cc1)N[N+](=O)[O-] | 49.4%
18 | COc1ccc([As]=[As]c2ccc(OC)c(NCS(=O)(=O)O)c2)cc1NCS(=O)(=O)O (stereo not given) | 17%
19 | C1CCC([PH+](C2CCCCC2)C2CCCCC2[PH+](C2CCCCC2)C2CCCCC2)CC1.O=C(C1[CH-]CCCC1)C1CCCC[N-]1.[Au] (stereo not given) | -85.8% (active)
20 | O=P1(NCCCl)OCCCN1CCCl (stereo not given) | 107%
21 | O=C([O][Hg][c]1ccccc1)c1ccccc1 | -42.3% (active)
22 | CC(CO)NC1CCCCC1 (stereo not given) | 104%

Row | SMILES | growth
23 | C[C@@]12CC=C3c4nc(Nc5cccc(O)c5)sc4CC[C@]3(C)[C@H]1CC[C@]1(C)C(=O)CC[C@@H]21 | 28.8%
24 | COC(=O)[C@@H](C)C[C@H](Cc1ccccc1)NC(=O)c1csc([C@@H](C[C@H](C(C)C)N(C)C(=O)[C@@H](NC(=O)[C@H]2CCCCN2C)c2ccc(F)cc2)OC(C)=O)n1 | 40%
25 | OCCCCCNC1CCCCC1 | 102%
26 | COc1cc(/C=C/[N+](=O)[O-])c([N+](=O)[O-])cc1OC | -7.94% (active)
27 | NC(CCl)CCl | 99.9%
28 | O=[N+]([O-])CC(c1ccccc1Cl)c1c(-c2ccccc2)[nH]c2ccccc12 (stereo not given) | 30.7%
29 | C#Cc1ccc2c(c1)C(c1ccccc1)=NCC(=O)N2C | 31%
30 | CN(C)C(=O)Oc1ccccc1 | 109%
31 | OCCNC(Cc1ccccc1)c1ccc2c(c1)OCO2 (stereo not given) | 92.4%
32 | Nc1ccc2c(c1)Cc1cc(Br)ccc1-2 | 88.8%
33 | C#Cc1ccc2c(c1)C(c1ccccc1F)=NCC(=O)N2C | 31.3%
34 | O=C([O][Hg][CH2]C1OCCOC1[CH2][Hg][O]C(=O)c1ccccc1)c1ccccc1 (stereo not given) | 106%
35 | C[C@@H]1O[C@@H](O[C@H]2C[C@@H](O)[C@]3(CO)C4C(CC[C@]3(O)C2)[C@@]2(O)CC[C@H](C3=CC(=O)OC3)[C@@]2(C)C[C@H]4O)[C@H](O)[C@H](O)[C@H]1O (stereo not given in full) | -66.5% (active)
36 | CC1=C(CN)C2=C(C)C3(CC3)[C@@](C)(O)C(=O)C2=C1 | 97%
37 | COC(C(=O)[C@@H](O)[C@@H](C)O)[C@@H]1Cc2cc3cc(O[C@H]4C[C@@H](O[C@H]5C[C@@H](O)[C@H](O)C(C)O5)[C@H](O)C(C)O4)c(C)c(O)c3c(O)c2C(=O)[C@H]1O[C@H]1C[C@@H](O[C@H]2C[C@@H](O[C@H]3C[C@@H](O)[C@@H](O)C(C)O3)[C@@H](O)C(C)O2)[C@H](O)C(C)O1 (stereo not given in full) | -52.2% (active)
38 | C[C@]12CC[C@@H]3c4ccc(Oc5nc(N6CC6)nc(N6CC6)n5)cc4CC[C@H]3[C@@H]1CCC2=O | 18.4%
39 | CC(=O)Nc1ccc(NC(=O)c2ccc([As](O)O)cc2)cc1 | 78.3%
40 | CCC(C)(C)[C@H](NC(=O)[C@H]1CCCCN1C)C(=O)N(C)[C@H](C[C@@H](OC(C)=O)c1nc(C(=O)N[C@@H](Cc2ccccc2)C[C@H](C)C(=O)O)cs1)C(C)C | 30.9%

Reference: PubChem BioAssay (NCI)
